From PubChem BioAssay
KLK7 zymogen act: proKLK7 zymogen activators, primary screen, biochemical, fluorescence intensity; activation, % at 7 µM; AID 652039, 2013; purified proKLK7, EDANS-DABCYL substrate fluorescence; 100% is mature enzyme control, 0% vehicle; 370,000 compounds, 0.9% hits; Kallikrein-7 (Homo sapiens), P49862;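 active = activation above the mean of all tested compounds plus 3 SD, computed per campaign excluding outliers beyond control limits, cut at about 13% in these data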
GRIN3A LBD mod: binders of NR3A ligand-binding domain, primary screen, biophysical, differential scanning fluorimetry, uHTS | AID 1259313, 2017 | NR3A LBD differential scanning fluorimetry, Tm shift; 0% = protein alone, 100% = glycine-bound protein | Glutamate receptor ionotropic, NMDA 3A (GRIN3A) ligand-binding domain | 340,000 compounds, 2.5% hits | Tm shift relative to glycine control, % at 25 µM;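 active = melting temperature shift of at least 10% of the positive control shift, at one fixed dose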
rCAG RNA binder: binders of r(CAG) RNA repeats, primary screen, biochemical, fluorescence. r(CAG) RNA repeat, TO-PRO-1 dye displacement fluorescence. inhibition, % at 3 µM. 370,000 compounds, 1.3% hits;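 active = inhibition above the plate cutoff, the mean of all test compounds on that plate plus 3 SD, cut at about 35% in these data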;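 also: higher means more dye released from RNA so lower well fluorescence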
ADAM10 inh: human ADAM10 inhibitors, primary screen, biochemical, QFRET, HTS; 370,000 compounds, 0.62% hits; inhibition, % at 7 µM; recombinant ADAM10, EDANS/DABCYL FRET peptide cleavage, 3 h; Disintegrin and metalloproteinase domain-containing protein 10 (Homo sapiens), O14672; AID 720582, 2013;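 active = inhibition above a per-campaign cutoff equal to the mean of compounds falling between control-based bounds plus 3 SD, cut at about 20% in these data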
ADAM17 inh: ADAM17 inhibitors, primary screen, biochemical, QFRET; recombinant ADAM17, EDANS/DABCYL FRET peptide cleavage; inhibition, % at 6.95 µM; 370,000 compounds, 0.83% hits;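 active = inhibition above the mean of compounds lying between control limits plus 3 SD, set per campaign, cut at about 8.5% in these data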
AHR act: AHR activators, primary screen, cell-based, luminescence, luciferase reporter, human; AID 2796, 2010; activation, % at 5 µM; 320,000 compounds, 2.5% hits; AHR-responsive luciferase reporter cells; in the data active = activation above about 47%
rCAG bind conf: small molecules binding CAG repeat RNA – biochemical, fluorescence, confirmation | 4,300 compounds, 70% hits | shares compounds with rCAG RNA binder | inhibition, % at 3 µM | r(CAG) RNA repeat, TO-PRO-1 dye displacement fluorescence;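 active = inhibition above a per-plate cutoff, the mean inhibition of sample wells plus 3 SD, cut at about 35% in these data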;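 also: loss of TO-PRO-1 fluorescence as compound displaces dye from 1x1 AA loop RNA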
DNA CAG counter: displacement of TO-PRO-1 from CAG DNA duplex, counter-screen for rCAG RNA repeat binder project, biochemical, fluorescence, TO-PRO-1 dye, d(CAG) DNA oligo; shares compounds with rCAG RNA binder; d(CAG) DNA oligo TO-PRO-1 dye displacement; inhibition, % at 3 µM; 4,300 compounds, 94% hits; AID 652068, 2013;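 active = inhibition above its plate's cutoff, the mean test-well inhibition plus 3 SD, cut at about 4.8% in these data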;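 also: hits displace the dye from DNA and so lower well fluorescence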
Numbers stand for hits. An excerpt weighted towards active compounds, which were near 7% of everything screened.

Results for C[C@H](CO)N1C[C@H](C)[C@@H](CN(C)Cc2ccccc2)Oc2c(NC(=O)c3ccncc3)cccc2C1=O ?
KLK7 zymogen act: inactive; GRIN3A LBD mod: inactive; rCAG RNA binder: inactive; ADAM10 inh: inactive; ADAM17 inh: inactive; AHR act: inactive

What do the screens show for `CCSc1nnc(NC(=O)CSc2sc3c(O)cc(=O)[nH]c3c2C#N)s1`?
KLK7 zymogen act: inactive; GRIN3A LBD mod: inactive; rCAG RNA binder: 58; ADAM10 inh: inactive; ADAM17 inh: inactive; AHR act: inactive; rCAG bind conf: 63; DNA CAG counter: 28

Results for COc1ccc(NC(=O)CSc2nc(-c3ccco3)nc3cc(=O)[nH]n23)cc1Cl ?
KLK7 zymogen act: inactive; GRIN3A LBD mod: inactive; rCAG RNA binder: 54; ADAM10 inh: inactive; ADAM17 inh: inactive; AHR act: inactive; rCAG bind conf: 36; DNA CAG counter: 14

What do the screens show for `CCOc1ccc(S(=O)(=O)N2CCNC(=O)C2)cc1`?
KLK7 zymogen act: inactive; GRIN3A LBD mod: inactive; rCAG RNA binder: 53.6; ADAM10 inh: inactive; ADAM17 inh: inactive; AHR act: inactive; rCAG bind conf: inactive; DNA CAG counter: inactive

Results for O=C(Nc1cccc(C(=O)O)c1)/C(=C\c1ccc2c(c1)OCO2)NC(=O)c1ccc(Br)cc1 ?
KLK7 zymogen act: inactive; GRIN3A LBD mod: inactive; rCAG RNA binder: 42.7; ADAM10 inh: inactive; ADAM17 inh: inactive; AHR act: inactive; rCAG bind conf: inactive; DNA CAG counter: 6.9

Results for COc1ccc(NC(=O)c2ccccc2NS(=O)(=O)c2ccc(C)cc2)c([N+](=O)[O-])c1 ?
KLK7 zymogen act: inactive; GRIN3A LBD mod: inactive; rCAG RNA binder: 56; ADAM10 inh: inactive; ADAM17 inh: inactive; AHR act: inactive; rCAG bind conf: 60; DNA CAG counter: 25

How did CCCCCC(=O)N1CC2(CC(c3cccc(NC(=O)COc4ccc(Cl)cc4)c3)=NO2)C[C@@H]1C(N)=O (stereo not given in full) do in these assays?
KLK7 zymogen act: inactive; GRIN3A LBD mod: inactive; rCAG RNA binder: inactive; ADAM10 inh: inactive; ADAM17 inh: inactive; AHR act: inactive

How did CC(C)CSc1nnc(-c2ccco2)n1C do in these assays?
KLK7 zymogen act: inactive; rCAG RNA binder: inactive; ADAM10 inh: inactive; ADAM17 inh: inactive

How did COc1cc(/C=C2/SC(=O)NC2=O)ccc1OCc1ccccc1 do in these assays?
KLK7 zymogen act: inactive; GRIN3A LBD mod: inactive; rCAG RNA binder: 59; ADAM10 inh: inactive; ADAM17 inh: inactive; AHR act: inactive; rCAG bind conf: 51; DNA CAG counter: 13

What do the screens show for `N#CC(=C(O)CN1CCN(c2ccccc2F)CC1)c1nc(-c2ccccc2)cs1`?
KLK7 zymogen act: inactive; GRIN3A LBD mod: inactive; rCAG RNA binder: 51; ADAM10 inh: inactive; ADAM17 inh: inactive; rCAG bind conf: 51; DNA CAG counter: 18

Results for CCSc1nsc(NC(=O)Nc2cccc(F)c2)n1 ?
KLK7 zymogen act: inactive; GRIN3A LBD mod: 31.9; rCAG RNA binder: 63.1; ADAM10 inh: inactive; ADAM17 inh: inactive; AHR act: inactive; rCAG bind conf: inactive; DNA CAG counter: 17.3

How did Nc1[nH]c(C(=O)c2ccccc2)c(-c2ccc3ccccc3c2)c1C(=O)NCc1ccc(F)cc1 do in these assays?
KLK7 zymogen act: inactive; rCAG RNA binder: inactive; ADAM10 inh: inactive; ADAM17 inh: inactive

What do the screens show for `O=C1/C(=C\c2cccs2)N=C(c2cccs2)N1Nc1ccccc1`?
KLK7 zymogen act: inactive; GRIN3A LBD mod: inactive; rCAG RNA binder: inactive; ADAM10 inh: inactive; ADAM17 inh: inactive; AHR act: inactive
